Hit rate of the full screen: of about 4,800 compounds, about 420 (8.8%) showed an effect of 50% or more. What follows is part of a selection rich in strong results, with near analogues and random picks from the rest.
Tested on: Plasmodium falciparum
Experiment: Confirmatory screen in NF54 nanoGlo assay, in single point, at 2uM, 72h
Assay type: functional, Erythrocyte
Settings: timepoint 72 hour

In order of falling “% Inhibition” value:
1. Nc1ncc(C(=O)N2CCC3(CCCCCC3)C2)s1  98%
2. CN1CCC(n2ncc3[nH]c(-c4ccc(C(F)(F)F)cc4)nc32)CC1  96%
3. N#Cc1cccc(-c2n[nH]c3c2CN(c2ccc(-c4ccccc4)nn2)CC3)c1  85%
4. O=c1nc2n(nc1-c1ccccc1)C1(CCC1)Nc1ccccc1-2  74%
5. COc1nc(NC[C@H]2CCCN2C(C)C)ncc1F  66%
6. CCOc1cccc(-c2ccc3nc(-c4cccc(OC)c4)c(CCC(=O)NCCN4CCCC4)n3c2)c1  61%
7. Cc1oc(-c2ccn[nH]2)cc1S(=O)(=O)Nc1cccc(Cl)c1  52%
8. Cc1cc(N(C)CCC2CC2)nc([C@H](C)N(C)CCC2CC2)n1  52%
9. Cc1ccc(C(F)(F)C(=O)NCCC(=O)NS(C)(=O)=O)cc1  49%
10. Cc1oc(-c2ccn[nH]2)cc1S(=O)(=O)Nc1ccc(F)c(Cl)c1  40%
11. CCCCN1C(=O)[C@H]2[C@H]([C@H](O)c3ccc(Cl)cc3)N[C@@]3(C(=O)Nc4ccccc43)[C@H]2C1=O  25%
12. CCOc1cccc(-c2ccc3nc(-c4cccc(OC)c4)c(CCC(=O)NCCc4ccc(OC)c(OC)c4)n3c2)c1  23%
13. COc1ccc(CCc2n[nH]c(NC(=O)CCc3c[nH]c4ccccc34)n2)cc1OC  14%
14. Cc1nnc(NC(=O)c2cc(N3CCCC3)ncn2)s1  14%
15. O=S(=O)(c1ccccc1)N1CCC(Nc2ccc(Br)cc2)CC1  10%
16. C[C@]1(CCc2ccc(O)cc2)Nc2ccccc2-c2nc(=O)c(-c3ccc(F)cc3)nn21  8%
17. CCc1nnc2ccc(S(=O)(=O)Nc3ccc(Cl)cc3)cn12  8%
18. CN(c1nc2c(cnn2C)c(=O)[nH]1)C1CCCC1c1ccc(C(F)(F)F)cc1 (centres undefined)  6%
19. O=C(CCC1CCCC1)N1CCC(N2CCCCCC2)CC1  6%
20. Cc1cccc(NS(=O)(=O)c2cc(C(=O)NCc3ccc4c(c3)OCO4)ccc2Cl)c1C  5%
21. COc1ccc2ncc(=O)n(CCOc3ccccc3)c2c1  4%
22. Cc1ccc(Cc2nc(N3CCCN(C(=O)c4ccc(C)cc4)CC3)c3cnn(-c4ccccc4)c3n2)cc1  3%
23. Cc1cccn(Cc2nnnn2C2CC2)c1=O  3%
24. O=C(O)c1csc(-c2csc(CCN3C(=O)c4ccccc4C3=O)n2)n1  3%
25. N#Cc1cc(N2CCc3ccccc3C2)nc2ccccc12  2%
26. Cc1ccccc1-c1nc2cc(NS(=O)(=O)c3ccccc3)ccc2o1  2%
27. CC(C)Cn1cc2c(C(F)(F)F)cc(=O)n(CCC(=O)Nc3cc(F)ccc3F)c2n1  1%
28. O=C(c1cnc(Nc2nc3ccccc3o2)nc1)N1CCN(c2ccccc2)CC1  0%
29. COc1cc(NC(=O)c2cccc3c(Br)cccc23)ccc1NC(=O)c1ccccc1Cl  0%
30. Cc1nnc([C@@H]2COCCN2Cc2csc(C)c2)o1  0%
31. COc1cc(OC)cc(C(=O)Nc2cnc(N3CCCCC3)c(C)c2)c1  0%
32. O=C(C[C@H]1CCC(=O)N(Cc2ccccc2)CC1)NC1CCN(Cc2ccccc2)CC1  -1%
33. O=C(Cc1ccc(Cl)cc1Cl)N1CCc2[nH]nc(C(=O)N3CCN(c4ccccc4)CC3)c2C1  -1%
34. C[C@]1(C(=O)O)Nc2ccccc2-c2nc(=O)c(-c3ccccc3)nn21  -2%
35. C#CCCCCC(=O)Nc1ncccc1Cl  -2%
36. C=CCNC(=O)N1CCC(c2nc(C)ccc2C(=O)N2CCCC2)CC1  -2%
37. C=CCS(=O)(=O)NC(=O)c1cc(C)c(C)cc1Cl  -2%
38. OC1CCC(Nc2cncc(-n3cccn3)n2)CC1 (centres undefined)  -2%
39. COc1ccccc1CNC(=O)c1cn(CC2(O)CCN(Cc3ccccc3)CC2)nn1  -3%
40. CCCn1c(C)ccc(-c2noc(CCCC(=O)N3CCOCC3)n2)c1=O  -3%
41. O=C1C[C@@H](C(=O)N2CCC3(CCCCC3)C2)CCN1  -3%
42. CC(C(=O)Nc1ncccn1)N1CCCC1Cn1cccn1 (centres undefined)  -4%
43. Cc1cnc(NC(=O)C(=O)N2CCC[C@H](n3cccn3)C2)s1  -4%
44. O=C(NC1CCCCCC1)c1cn(CC2(O)CCN(Cc3ccccc3)CC2)nn1  -4%
45. CN1CCN(c2nc(-c3cccc(C(F)(F)F)c3)nc3c2cnn3Cc2ccccc2)CC1  -4%
46. c1ccc2c(c1)ccc1oc(-c3ccn[nH]3)cc12  -5%
47. Cn1nc(-c2nc(-c3ccc(F)cc3)no2)c2c1CCN(C(=O)c1cccc(Cl)c1)C2  -5%
48. Cc1nn(C)c(C)c1-c1cc(C(=O)Nc2cc(F)ccc2F)c2c(C)nn(C)c2n1  -5%
49. O=C(O)[C@H]1CC(=O)N(c2ccc3nc(-c4cccc(F)c4)oc3c2)C1  -6%
50. CCn1ccc([C@H](C)NC(=O)c2cc(C)c(C)s2)n1  -6%
51. CCc1cc(C(=O)N[C@@H](C)c2ccccc2)c2c(C3CC3)nn(Cc3ccccc3)c2n1  -6%
52. CCn1nccc1C(=O)N1CC[C@H](CC(=O)NCc2ccncc2)C1  -6%
53. O=C(NCc1ccncc1)c1cc(C(=O)C2CCCCC2)c[nH]1  -7%
54. Cc1cc(N(CCO)C2CC2)nc(C2CC2)n1  -8%
55. COc1ccc(N2CCN(c3nccn4nc(-c5ccc(OC)c(OC)c5)cc34)CC2)cc1  -10%
56. Cc1nc(-c2ccc(NCc3cc4ccccc4o3)nc2)[nH]c(=O)c1C  -10%
57. Cc1cc(C(=O)NCc2ccncc2)no1  -11%
58. CC[C@@H](CO)NCc1cc(Br)ccc1OC  -11%
59. CC1=N[C@H](N2CCN(c3ccccc3)CC2)NC(O)=C1  -12%
60. CC1(C)Oc2cc(S(=O)(=O)NC3CCCCC3)ccc2NC1=O  -14%
61. Cc1ncsc1C(=O)N1CCC2(CCCCC2)C1  -14%
62. Cc1nc2c(Oc3ccccc3)cccc2c2c1CCN2c1ccc(OC(F)(F)F)cc1  -17%
63. Cc1ccc(CN2C(=O)[C@@H]3CCCN3c3ccc(C(F)(F)F)cc32)cc1  -17%
64. Cc1ccc(S(=O)(=O)Cc2nc(-c3ccc(C(=O)NCc4ccc(C)o4)cc3)oc2C)cc1  -18%
